Assay results from the supplement of paper PMC10849652.
About 8,800 targets were measured; listed, in parts, are those with a hit and a random draw of the rest. About 0.5% of all pairs of compound and target were hits.

Legend:
Test in all cases: log2 fold change, soluble protein after heating vs DMSO (PISA); higher = thermal stabilisation; K562 lysate, 10 uM; active = over 0.2 and 3.5 SD of the protein, either way, in both replicates (recomputed)
[1] = compound: CS(=O)(=O)CCNCc1ccc(-c2ccc3ncnc(Nc4ccc(OCc5cccc(F)c5)c(Cl)c4)c3c2)o1 [lapatinib]
In short: (§1)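 K562 pellets were dounce-homogenised in PBS pH 7.4 with 1 mM MgCl2, and the crude extract at 1 mg/mL protein was treated with 10 μM compound for 30 min. Aliquots were heated for 3 min across 48°C-58°C, pooled, and brought to 0.5% NP-40 at 4°C; soluble protein was the supernatant after 21,000xg for 90 min. Soluble protein was quantified by TMTpro 16plex LC-MS/MS with channel sums equalised, and reported as log2 fold change in thermal stability against DMSO controls, with values from duplicates.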

[2] = compound: CS(=O)(=O)N1CCN(Cc2cc3nc(-c4cccc5[nH]ncc45)nc(N4CCOCC4)c3s2)CC1 [pictilisib]
In short: as §1

[3] = compound: C[C@@H](Oc1cc(-c2cnn(C3CCNCC3)c2)cnc1N)c1c(Cl)ccc(F)c1Cl [crizotinib]
In short: as §1

[4] = compound: C[C@H](C1=CC=C(C=C1)C(=O)NC2=C3C=CNC3=NC=C2)N
In short: as §1

[5] = compound: C[C@H](Nc1ncnc2nc[nH]c12)c1cc2cccc(Cl)c2c(=O)n1-c1ccccc1 [duvelisib]
In short: as §1

[6] = compound: Cc1cc(Nc2cc(CN3CCOCC3)c3nc(C)c(Cc4ccc(Cl)cc4F)n3n2)n[nH]1 [gandotinib]
In short: as §1

[7] = compound: Cc1cc(Nc2cc(N3CCN(C)CC3)nc(Sc3ccc(NC(=O)C4CC4)cc3)n2)n[nH]1 [tozasertib]
In short: as §1

[8] = compound: Cc1ccc(-n2nc(C(C)(C)C)cc2NC(=O)Nc2ccc(OCCN3CCOCC3)c3ccccc23)cc1 [doramapimod]
In short: as §1

[9] = compound: Cc1ccc(NC(=O)c2ccc(CN3CC[C@H](N(C)C)C3)c(C(F)(F)F)c2)cc1Nc1nccc(-c2cncnc2)n1 [bafetinib]
In short: as §1

[10] = compound: Cc1cccc(CC(=O)N2CCc3c2ccc(-c2cn(C)c4ncnc(N)c24)c3F)n1
In short: as §1

Measured: log2 fold change

STUB1 (UniProt Q9UNE7)
UniProt Q9UNE7, sequence (Q9UNE7 whole entry, looked up): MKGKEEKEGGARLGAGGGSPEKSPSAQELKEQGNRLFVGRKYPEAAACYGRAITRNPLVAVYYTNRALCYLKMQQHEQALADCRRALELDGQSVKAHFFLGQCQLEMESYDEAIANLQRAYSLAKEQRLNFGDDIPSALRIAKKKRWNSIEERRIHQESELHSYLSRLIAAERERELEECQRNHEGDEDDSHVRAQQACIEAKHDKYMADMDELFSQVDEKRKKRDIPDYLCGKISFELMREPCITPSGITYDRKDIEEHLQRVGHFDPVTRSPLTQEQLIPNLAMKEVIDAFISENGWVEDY
inactive: [1] -0.01 | [2] -0.012 | [3] -0.035 | [4] 0.004 | [5] -0.01 | [6] -0.073 | [7] -0.006 | [8] 0.019 | [9] -0.054 | [10] 0.05

SMG1 (UniProt Q96Q15)
inactive: [1] -0.025 | [2] -0.05 | [3] -0.019 | [4] 0.002 | [5] 0.003 | [6] -0.105 | [7] 0.024 | [8] 0.015 | [9] -0.057 | [10] 0.049

STK11IP (UniProt Q8N1F8)
UniProt Q8N1F8, sequence (Q8N1F8 whole entry, looked up): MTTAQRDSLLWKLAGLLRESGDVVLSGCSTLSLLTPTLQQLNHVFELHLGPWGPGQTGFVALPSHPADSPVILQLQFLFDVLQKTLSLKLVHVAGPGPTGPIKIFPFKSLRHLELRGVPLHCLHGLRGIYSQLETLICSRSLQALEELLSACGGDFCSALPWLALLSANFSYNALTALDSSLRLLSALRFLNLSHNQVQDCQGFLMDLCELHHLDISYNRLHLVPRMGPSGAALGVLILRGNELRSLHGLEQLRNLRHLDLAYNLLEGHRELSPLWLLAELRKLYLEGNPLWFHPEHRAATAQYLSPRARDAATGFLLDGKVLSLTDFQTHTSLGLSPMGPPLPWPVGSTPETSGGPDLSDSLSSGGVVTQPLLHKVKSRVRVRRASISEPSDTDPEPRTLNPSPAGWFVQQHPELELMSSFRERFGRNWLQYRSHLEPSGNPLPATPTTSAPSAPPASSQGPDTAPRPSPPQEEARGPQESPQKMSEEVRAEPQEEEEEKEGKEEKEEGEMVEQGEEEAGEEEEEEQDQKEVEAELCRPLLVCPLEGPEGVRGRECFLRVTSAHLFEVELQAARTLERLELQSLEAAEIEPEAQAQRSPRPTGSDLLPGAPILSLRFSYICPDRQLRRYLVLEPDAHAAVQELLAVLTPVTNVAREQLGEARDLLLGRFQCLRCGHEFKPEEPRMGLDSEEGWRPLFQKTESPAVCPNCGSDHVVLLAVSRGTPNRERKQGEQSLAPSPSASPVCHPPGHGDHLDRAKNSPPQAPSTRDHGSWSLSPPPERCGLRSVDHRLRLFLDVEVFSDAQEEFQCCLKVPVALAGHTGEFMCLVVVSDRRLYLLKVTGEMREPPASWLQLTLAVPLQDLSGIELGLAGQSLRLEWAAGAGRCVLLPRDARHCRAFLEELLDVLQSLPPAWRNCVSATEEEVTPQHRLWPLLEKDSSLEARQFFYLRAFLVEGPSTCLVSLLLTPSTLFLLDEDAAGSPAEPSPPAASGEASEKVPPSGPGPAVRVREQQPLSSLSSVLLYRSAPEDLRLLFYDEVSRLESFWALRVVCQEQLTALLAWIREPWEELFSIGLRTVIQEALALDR
inactive: [1] 0.022 | [2] 0.012 | [3] -0.022 | [4] 0.004 | [5] -0.052 | [6] -0.019 | [7] -0.014 | [8] 0.037 | [9] -0.008 | [10] 0.036

SRGN (UniProt P10124)
UniProt P10124, sequence (P10124 whole entry, looked up): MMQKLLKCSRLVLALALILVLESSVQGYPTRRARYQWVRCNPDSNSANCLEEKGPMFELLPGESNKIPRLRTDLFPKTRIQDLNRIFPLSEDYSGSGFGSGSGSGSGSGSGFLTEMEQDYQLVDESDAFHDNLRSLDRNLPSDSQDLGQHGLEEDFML
inactive: [1] 0.016 | [2] -0.181 | [3] -0.054 | [4] -0.046 | [5] 0.019 | [6] -0.097 | [7] 0.008 | [8] -0.071 | [9] -0.17 | [10] 0.192

SMAD9 (UniProt O15198)
UniProt O15198, sequence (O15198 whole entry, looked up): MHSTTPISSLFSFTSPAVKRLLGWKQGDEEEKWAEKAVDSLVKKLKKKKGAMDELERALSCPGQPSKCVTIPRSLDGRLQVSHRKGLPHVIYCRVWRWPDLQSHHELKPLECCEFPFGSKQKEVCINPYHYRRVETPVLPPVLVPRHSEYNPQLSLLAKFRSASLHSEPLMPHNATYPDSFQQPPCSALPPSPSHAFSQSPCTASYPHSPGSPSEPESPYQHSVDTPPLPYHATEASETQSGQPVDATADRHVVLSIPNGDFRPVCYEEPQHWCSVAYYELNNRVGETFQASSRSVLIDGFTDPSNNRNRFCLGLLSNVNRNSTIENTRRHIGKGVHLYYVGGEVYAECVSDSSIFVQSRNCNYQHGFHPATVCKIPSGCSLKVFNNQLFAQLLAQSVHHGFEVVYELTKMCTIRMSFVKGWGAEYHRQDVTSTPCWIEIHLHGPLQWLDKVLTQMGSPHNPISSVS
inactive: [1] -0.056 | [2] -0.036 | [3] -0.027 | [4] -0.047 | [5] 0.091 | [6] 0.077 | [7] 0.091 | [8] 0.024 | [9] 0.014 | [10] -0.019

SURF2 (UniProt Q15527)
UniProt Q15527, sequence (Q15527 whole entry, looked up): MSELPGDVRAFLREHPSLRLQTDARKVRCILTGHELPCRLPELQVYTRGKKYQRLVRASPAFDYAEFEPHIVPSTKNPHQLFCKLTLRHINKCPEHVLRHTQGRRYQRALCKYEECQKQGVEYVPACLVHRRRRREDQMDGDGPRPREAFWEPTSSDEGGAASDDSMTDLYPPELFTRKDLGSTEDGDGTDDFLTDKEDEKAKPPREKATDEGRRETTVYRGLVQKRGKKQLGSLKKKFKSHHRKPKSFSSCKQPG
inactive: [1] -0.005 | [2] -0.049 | [3] -0.031 | [4] -0.008 | [5] 0.014 | [6] 0.092 | [7] -0.061 | [8] -0.018 | [9] -0.055 | [10] 0.111

SH3GL3 isoform 3 (UniProt Q99963)
active: [4] -0.548 | [10] 0.446
inactive: [1] -0.07 | [2] -0.087 | [3] -0.04 | [5] -0.005 | [6] 0.326 | [7] 0.028 | [8] 0.016 | [9] -0.147

SND1 (UniProt Q7KZF4)
inactive: [1] -0.008 | [2] -0.012 | [3] -0.034 | [4] 0.077 | [5] 0.008 | [6] -0.108 | [7] 0 | [8] 0.034 | [9] -0.028 | [10] -0.009

SPAG5 (UniProt Q96R06)
UniProt Q96R06, sequence (Q96R06 whole entry, looked up): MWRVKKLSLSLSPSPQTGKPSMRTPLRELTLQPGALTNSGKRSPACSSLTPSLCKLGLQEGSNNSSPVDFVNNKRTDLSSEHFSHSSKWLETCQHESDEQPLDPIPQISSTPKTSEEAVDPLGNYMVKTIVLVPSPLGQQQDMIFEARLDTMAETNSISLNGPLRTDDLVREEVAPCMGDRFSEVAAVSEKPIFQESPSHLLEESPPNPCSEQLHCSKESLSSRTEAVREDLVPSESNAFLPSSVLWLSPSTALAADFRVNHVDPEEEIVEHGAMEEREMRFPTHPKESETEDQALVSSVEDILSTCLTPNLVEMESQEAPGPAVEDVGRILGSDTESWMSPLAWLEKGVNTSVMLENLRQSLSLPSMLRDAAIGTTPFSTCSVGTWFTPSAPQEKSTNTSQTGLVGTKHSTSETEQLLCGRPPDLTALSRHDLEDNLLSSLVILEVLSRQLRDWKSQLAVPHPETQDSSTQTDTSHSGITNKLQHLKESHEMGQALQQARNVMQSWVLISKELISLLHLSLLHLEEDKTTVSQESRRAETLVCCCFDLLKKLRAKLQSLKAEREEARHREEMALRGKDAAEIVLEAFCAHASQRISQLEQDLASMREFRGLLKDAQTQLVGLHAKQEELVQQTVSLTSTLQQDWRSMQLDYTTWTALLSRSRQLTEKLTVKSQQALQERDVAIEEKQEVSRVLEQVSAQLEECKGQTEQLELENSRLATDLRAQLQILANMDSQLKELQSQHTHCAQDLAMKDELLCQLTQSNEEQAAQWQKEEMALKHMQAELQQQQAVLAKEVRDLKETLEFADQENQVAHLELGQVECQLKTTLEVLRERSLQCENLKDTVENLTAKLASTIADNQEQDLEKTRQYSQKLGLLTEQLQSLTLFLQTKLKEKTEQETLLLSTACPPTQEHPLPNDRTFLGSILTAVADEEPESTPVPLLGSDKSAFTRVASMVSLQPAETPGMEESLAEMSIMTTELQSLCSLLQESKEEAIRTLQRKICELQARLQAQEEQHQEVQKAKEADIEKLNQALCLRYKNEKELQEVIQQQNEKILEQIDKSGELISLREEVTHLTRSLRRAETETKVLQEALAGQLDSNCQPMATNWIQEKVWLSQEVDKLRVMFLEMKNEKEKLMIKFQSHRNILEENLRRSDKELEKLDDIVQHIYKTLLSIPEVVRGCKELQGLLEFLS
inactive: [1] 0.013 | [2] -0.004 | [3] -0.056 | [4] -0.016 | [5] 0.038 | [6] -0.11 | [7] 0.029 | [8] 0.036 | [9] -0.044 | [10] 0.058

SQLE (UniProt Q14534)
inactive: [1] -0.056 | [2] -0.04 | [3] -0.057 | [4] -0.025 | [5] -0.057 | [6] -0.028 | [7] 0.068 | [8] -0.035 | [9] -0.047 | [10] 0.031

SRSF2 (UniProt Q01130)
UniProt Q01130, sequence (Q01130 whole entry, looked up): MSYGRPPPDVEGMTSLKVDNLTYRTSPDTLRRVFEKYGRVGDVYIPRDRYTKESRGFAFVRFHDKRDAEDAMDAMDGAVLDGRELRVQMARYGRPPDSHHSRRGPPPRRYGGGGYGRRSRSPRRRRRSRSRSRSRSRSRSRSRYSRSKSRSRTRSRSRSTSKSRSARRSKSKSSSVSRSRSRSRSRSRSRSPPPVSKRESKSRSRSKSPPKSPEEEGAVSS
inactive: [1] 0.015 | [2] -0.005 | [3] 0.006 | [5] 0.061 | [6] 0.079 | [7] 0.026 | [8] 0.05 | [9] -0.016 | [10] 0.109
active: [4] -0.299

TAF1B (UniProt Q53T94)
UniProt Q53T94, sequence (Q53T94 whole entry, looked up): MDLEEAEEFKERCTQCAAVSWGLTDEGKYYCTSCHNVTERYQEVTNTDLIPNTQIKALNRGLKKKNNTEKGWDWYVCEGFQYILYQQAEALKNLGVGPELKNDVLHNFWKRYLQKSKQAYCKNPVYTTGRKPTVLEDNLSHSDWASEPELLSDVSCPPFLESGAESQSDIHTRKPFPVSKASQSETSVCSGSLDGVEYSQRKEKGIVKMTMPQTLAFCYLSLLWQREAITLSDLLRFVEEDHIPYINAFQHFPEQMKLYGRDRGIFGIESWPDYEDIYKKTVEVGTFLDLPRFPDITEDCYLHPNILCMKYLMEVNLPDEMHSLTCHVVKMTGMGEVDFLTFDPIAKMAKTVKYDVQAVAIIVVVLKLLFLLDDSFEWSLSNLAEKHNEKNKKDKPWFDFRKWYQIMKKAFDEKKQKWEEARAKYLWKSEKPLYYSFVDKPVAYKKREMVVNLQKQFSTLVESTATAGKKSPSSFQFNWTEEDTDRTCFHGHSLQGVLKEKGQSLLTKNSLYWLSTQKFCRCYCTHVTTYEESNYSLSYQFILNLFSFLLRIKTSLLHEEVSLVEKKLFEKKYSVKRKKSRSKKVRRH
inactive: [1] 0.012 | [2] 0.062 | [3] -0.036 | [4] -0.058 | [5] 0.34 | [6] -0.157 | [7] 0.304 | [8] 0.017 | [9] -0.004 | [10] 0.134

SSBP3 (UniProt Q9BWW4)
UniProt Q9BWW4, sequence (Q9BWW4 whole entry, looked up): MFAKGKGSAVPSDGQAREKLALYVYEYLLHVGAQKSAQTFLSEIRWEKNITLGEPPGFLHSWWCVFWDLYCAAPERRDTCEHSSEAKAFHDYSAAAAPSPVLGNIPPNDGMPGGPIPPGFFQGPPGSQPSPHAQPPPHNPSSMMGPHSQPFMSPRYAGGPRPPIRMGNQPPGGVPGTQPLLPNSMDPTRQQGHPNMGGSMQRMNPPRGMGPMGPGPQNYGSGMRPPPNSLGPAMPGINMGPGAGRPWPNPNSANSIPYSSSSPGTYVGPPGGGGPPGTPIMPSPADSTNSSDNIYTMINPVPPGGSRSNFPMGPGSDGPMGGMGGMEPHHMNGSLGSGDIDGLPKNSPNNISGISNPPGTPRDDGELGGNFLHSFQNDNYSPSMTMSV
inactive: [1] 0.039 | [2] -0.158 | [3] 0.018 | [4] -0.014 | [5] 0.019 | [6] -0.019 | [7] -0.041 | [8] 0.014 | [9] -0.06 | [10] 0.029

TAOK2 (UniProt Q9UL54)
inactive: [1] -0.049 | [2] -0.054 | [3] -0.081 | [4] -0.136 | [5] -0.002 | [6] 0.07 | [7] -0.026 | [8] 0.046 | [9] -0.004 | [10] 0.261

SMIM12 (UniProt Q96EX1)
UniProt Q96EX1, sequence (Q96EX1 whole entry, looked up): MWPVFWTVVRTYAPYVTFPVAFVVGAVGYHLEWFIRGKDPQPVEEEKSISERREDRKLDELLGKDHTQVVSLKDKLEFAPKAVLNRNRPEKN
active: [4] 0.417
inactive: [1] 0.014 | [2] 0.022 | [3] -0.024 | [5] -0.061 | [6] -0.191 | [7] -0.009 | [8] 0.077 | [9] -0.083 | [10] -0.153
